Bioassay records deposited in PubChem by Center for Chemical Genomics, University of Michigan.
Dicer inh: inhibitors of human Dicer processing of pre-microRNA | 47,000 compounds, 6% hits | z-score at 25 µM | cat-ELCCA pre-miR-21 Dicer processing, chemiluminescence; hits give high values; in the data active = z-score above about 3, passing the limit was not always enough;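 note: plate controls were vehicle for no effect and no enzyme for full effect; higher signal means more uncleaved substrate so more Dicer inhibition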
* marks the source's active call; other numbers are inactive results. The sample as a whole holds a higher share of hits than the screen did.

Screening Brc1ccc2c(c1)C1CC(c3ccco3)=NN1C(c1ccccc1)O2 (stereo not given) returned Dicer inh 5.71*.
C=CCOC(=O)Oc1ccc2c(=O)c(Oc3cc(C)ccc3C)coc2c1 was read as Dicer inh 1.33.
COc1cc(S(=O)(=O)N2CCN(Cc3ccc4c(c3)OCO4)CC2)c(OC)cc1Cl was read as Dicer inh -2.1.
`O=C(/C=C/c1ccccc1)NC(=S)Nc1ccc(OC(F)(F)F)cc1` gave Dicer inh -0.76.
For COc1ccc(/C(O)=C2/C(=O)C(=O)N(CCN(C)C)C23C(=O)N(C)c2ccccc23)cc1 (stereo not given) the results were Dicer inh 1.89.
For COc1cc(C2Nc3ccccc3-c3cc(C)nn32)ccc1O (stereo not given) the results were Dicer inh 0.37.
Cc1nc(N2C(=O)c3oc4ccccc4c(=O)c3C2c2cccc(Br)c2)sc1C (stereo not given) was read as Dicer inh -0.16.
`CSc1nsc(SCC(=O)N2CCCc3ccccc32)n1` gave Dicer inh -1.64.
COc1ccc(-c2cc(C(F)(F)F)nc(SCC(=O)N3CCCC3)n2)cc1 was read as Dicer inh 2.27.
For CCOc1ccc(OCc2ccc(C(=O)NC(C)(C)C)o2)cc1 the results were Dicer inh 3.39*.
O=C(Cn1c(=O)sc2ccccc21)Nc1ccc(S(=O)(=O)N2CCOCC2)cc1 was read as Dicer inh -1.37.
For COc1ccc(C2Oc3c(OC)cccc3C3CC(c4cc(OC)ccc4O)=NN32)cc1 (stereo not given) the results were Dicer inh 0.44.
Screening O=C(COc1ccccc1SCc1ccc(Cl)cc1)NNC(=O)c1ccc(Cl)cc1 returned Dicer inh 0.38.
CCOC(=O)c1c(C)oc2cc(Cl)c(O)c(CN(C)C)c12 was read as Dicer inh 1.81.
For COc1ccccc1N1CCN(Cc2ccc3ccccc3c2)CC1 the results were Dicer inh 1.93.
`CCOC(=O)c1sc2c(c1O)c(=O)n(-c1ccccc1)c(=S)n2-c1ccccc1` gave Dicer inh -0.09.
For O=C(CSc1nc2ccccc2s1)Nc1nccs1 the results were Dicer inh 0.82.
Screening COc1ccc(CN2CCN(C3CC4CCC3C4)CC2)c(OC)c1 (stereo not given) returned Dicer inh 0.29.
For Cc1nc(N2CCN(c3ccccn3)CC2)nc2c1C(=O)CC(/C=C/c1ccccc1)C2 (stereo not given) the results were Dicer inh -1.19.
CC(=O)N1c2ccccc2NC2=C(C(=O)CC(C)(C)C2)C1c1cccc(Cl)c1 (stereo not given) was read as Dicer inh -2.22.
COCCOC(=O)C1=C(C)NC2=C(C(=O)CC(c3ccccc3)C2)C1c1ccccc1F (stereo not given) was read as Dicer inh 8.06.
Screening Cc1cc(Nc2ccccc2)n2ncnc2n1 returned Dicer inh -1.45.
For CN(C)/C=C/C(=O)c1cc(Cl)ccc1Cl the results were Dicer inh -0.56.
Nc1ccc2oc(-c3ccccc3)nc2c1 was read as Dicer inh 0.65.
Screening COc1ccccc1CNc1ncc(-c2cccc(Br)c2)n1C returned Dicer inh -0.18.
O=C1CCCc2c1cc(C(=O)NC1CCSC1=O)c(=O)n2-c1ccccc1 (stereo not given) was read as Dicer inh 1.18.
Screening CS(=O)(=NS(=O)(=O)c1cc(Cl)ccc1Cl)c1ccc(Cl)cc1 (stereo not given) returned Dicer inh 4.06*.
`Nc1nc(-c2ccccc2)cn1Nc1ccccc1` gave Dicer inh -2.71.
Screening Cc1ccc(S(=O)(=O)Nc2cc(Cl)c(O)cc2C)cc1 returned Dicer inh 4.28*.
FC(F)(F)c1cccc(N/N=C/c2cc(-c3ccccc3)c(C(F)(F)F)s2)c1 was read as Dicer inh 2.4.
For Cc1ccc(OC2CCS(=O)(=O)C2)cc1 (stereo not given) the results were Dicer inh 0.65.
For O=c1[nH]c2ccccc2c2oc(-c3ccccc3)nc12 the results were Dicer inh -1.19.
CCN(CC)C(=O)c1sc2nc3c(cc2c1N)CCCCC3 was read as Dicer inh 0.28.
Screening CCOC(=O)Cn1c(C)cc(=O)c2cccc(OC)c21 returned Dicer inh -0.67.
Screening CN(C)c1ccc(/C=C/C2=Nc3ccccc3C2(C)C)cc1 returned Dicer inh -1.06.
For O=C1NC(=S)S/C1=C/c1ccc(Sc2ccc(Cl)cc2)c([N+](=O)[O-])c1 the results were Dicer inh 5.2*.
`CCCc1nc2ccccc2n1CC(O)COc1cc(OC)cc(OC)c1` (stereo not given) gave Dicer inh -1.35.
For COc1ccc(C2C(C(=O)OC(C)C)=C(C)NC3=C2C(=O)CCC3)cc1OC (stereo not given) the results were Dicer inh 2.54.
Cc1nnc(NC(=O)CSc2nnc3c(n2)[nH]c2ccccc23)s1 was read as Dicer inh 1.64.
For O=C(Nc1ccc(-c2nc3ncccc3o2)cc1)c1ccc([N+](=O)[O-])o1 the results were Dicer inh 0.38.
Screening Cc1nc(N=CNO)ccc1Br returned Dicer inh -0.8.
For CC(C(=O)NNC(=S)NCC1CC1)n1nnc(N2CCOCC2)n1 (stereo not given) the results were Dicer inh 3.88*.
CNCCNS(=O)(=O)c1ccc(N2C(=O)CC3(CCCC3)C2=O)c(Cl)c1 was read as Dicer inh -0.67.
For Clc1ccc(-c2nc3cc(CN4CCCCC4)ccc3o2)cc1 the results were Dicer inh 4.3*.
Screening Cc1n[nH]c(=O)nc1NCCCN(C)C returned Dicer inh -1.37.
O=S(=O)(Nc1ccccn1)c1ccc(C(F)(F)F)cc1Cl was read as Dicer inh -0.2.
Cc1nnc(N2C(=O)c3oc4ccccc4c(=O)c3C2c2ccc(C(C)C)cc2)s1 (stereo not given) was read as Dicer inh -1.59.
`Cc1ccc(CC2CC(=O)N(Cc3ccco3)C2=O)cc1` (stereo not given) gave Dicer inh 3.58*.
COc1cccc(N2CC(=O)N(N)CC2=O)c1 was read as Dicer inh 3.77*.
Screening FC(F)(F)c1cc(-c2ccccc2)nc2ncnn12 returned Dicer inh -0.01.
Screening CCOc1cc(C2C(C(=O)c3cc4ccccc4o3)=C(O)C(=O)N2CCN(C)C)ccc1O (stereo not given) returned Dicer inh -0.47.
For CN1CCN(c2oc(-c3ccc(F)cc3)nc2C#N)CC1 the results were Dicer inh 0.07.
Cc1nnc(SCC(=O)Nc2nsc(-c3ccc(C(C)(C)C)cc3)n2)s1 was read as Dicer inh 1.81.
Screening O=C1c2oc3ccc(F)cc3c(=O)c2C(c2ccccc2F)N1Cc1ccc2c(c1)OCO2 (stereo not given) returned Dicer inh -0.09.
`COC(=O)c1c(NC(=O)COc2ccc(Cl)cc2)sc2c1CCCC2` gave Dicer inh -0.64.
For O=C(Nc1ccccc1)Nc1ccc2ncccc2c1 the results were Dicer inh -0.97.
Cc1cc(=O)n2ncnc2n1CC(=O)NN was read as Dicer inh 3.13*.
`COC(=O)c1cccc(C(=O)OC)n1` gave Dicer inh -0.58.
`CCCCOC(=O)Nc1sc(C)c(C)c1C(=O)OCC` gave Dicer inh -2.75.
